Experimental data reported in PubChem BioAssay.
Activity calls are given as the source filed them.

What was measured:
[1] = test system: Plasmodium falciparum Sir2 (PF13_0152, Sir2A); experiment: pfSir2 binders on small-molecule microarrays, primary screen, biochemical, small-molecule microarray, 635 nm fluorescence (AID 1098); conditions: small-molecule microarray binding, fluorescence 635 nm; higher = more signal;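 also: score merges spot fluorescence intensity with its signal-to-noise ratio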
[2] = small-molecule microarray binders of probe aDKK1, primary screen, biochemical, biotinylated probe, 635/667 nm fluorescence (AID 1099); conditions: higher = more signal;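 also: score merges 667nm spot fluorescence with signal to noise across triplicate slides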
[3] = small-molecule microarray binders of probe aCHRDL2, primary screen, biochemical, biotinylated probe, 635/667 nm fluorescence (AID 1100); conditions: higher = more signal
[4] = splicing luciferase reporter signal modulators, primary screen, spliceosome inhibition project, cell-based, HEK293, splice +/- reporter (AID 1101); conditions: luminescence, 24 h, higher = more signal, called active from +8 up or from −8 down;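 also: HEK293 cells carrying a splicing-competent luciferase reporter gene; test concentration not given here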
[5] = target: Fibroblast growth factor 10 (Homo sapiens) (UniProt O15520); experiment: FGF10 binders on small-molecule microarrays, primary screen, biochemical, small-molecule microarray, 635 nm fluorescence (AID 1102); conditions: FGF10 binding, fluorescence 635 nm, higher = more signal
Sequence of Fibroblast growth factor 10 (Homo sapiens) (O15520 whole entry, looked up): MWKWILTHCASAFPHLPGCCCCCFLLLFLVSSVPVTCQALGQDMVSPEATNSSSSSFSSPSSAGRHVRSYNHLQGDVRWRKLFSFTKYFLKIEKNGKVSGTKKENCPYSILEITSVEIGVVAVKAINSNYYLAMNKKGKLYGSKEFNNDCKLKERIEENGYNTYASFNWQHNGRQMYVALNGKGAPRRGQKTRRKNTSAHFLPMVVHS

[6] = test system: glycogen synthase kinase-3 (GSK3A per assay name; protocol says GSK3B); experiment: GSK3 binders on small-molecule microarrays, primary screen, biochemical, small-molecule microarray, 635 nm fluorescence, GSK3A (AID 1103); conditions: small-molecule microarray binding, fluorescence 635 nm; higher = more signal; also: the record names both GSK3A and GSK3B
[7] = target: Epidermal growth factor receptor (Homo sapiens) (UniProt P00533); experiment: EGFR binders on small-molecule microarrays, primary screen, biochemical, small-molecule microarray, 635 nm fluorescence (AID 1104); conditions: EGFR binding, higher = more signal;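 also: score merges 667 nm emission intensity with spot signal to noise over triplicate slides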
Sequence of Epidermal growth factor receptor (Homo sapiens) (P00533 whole entry, looked up): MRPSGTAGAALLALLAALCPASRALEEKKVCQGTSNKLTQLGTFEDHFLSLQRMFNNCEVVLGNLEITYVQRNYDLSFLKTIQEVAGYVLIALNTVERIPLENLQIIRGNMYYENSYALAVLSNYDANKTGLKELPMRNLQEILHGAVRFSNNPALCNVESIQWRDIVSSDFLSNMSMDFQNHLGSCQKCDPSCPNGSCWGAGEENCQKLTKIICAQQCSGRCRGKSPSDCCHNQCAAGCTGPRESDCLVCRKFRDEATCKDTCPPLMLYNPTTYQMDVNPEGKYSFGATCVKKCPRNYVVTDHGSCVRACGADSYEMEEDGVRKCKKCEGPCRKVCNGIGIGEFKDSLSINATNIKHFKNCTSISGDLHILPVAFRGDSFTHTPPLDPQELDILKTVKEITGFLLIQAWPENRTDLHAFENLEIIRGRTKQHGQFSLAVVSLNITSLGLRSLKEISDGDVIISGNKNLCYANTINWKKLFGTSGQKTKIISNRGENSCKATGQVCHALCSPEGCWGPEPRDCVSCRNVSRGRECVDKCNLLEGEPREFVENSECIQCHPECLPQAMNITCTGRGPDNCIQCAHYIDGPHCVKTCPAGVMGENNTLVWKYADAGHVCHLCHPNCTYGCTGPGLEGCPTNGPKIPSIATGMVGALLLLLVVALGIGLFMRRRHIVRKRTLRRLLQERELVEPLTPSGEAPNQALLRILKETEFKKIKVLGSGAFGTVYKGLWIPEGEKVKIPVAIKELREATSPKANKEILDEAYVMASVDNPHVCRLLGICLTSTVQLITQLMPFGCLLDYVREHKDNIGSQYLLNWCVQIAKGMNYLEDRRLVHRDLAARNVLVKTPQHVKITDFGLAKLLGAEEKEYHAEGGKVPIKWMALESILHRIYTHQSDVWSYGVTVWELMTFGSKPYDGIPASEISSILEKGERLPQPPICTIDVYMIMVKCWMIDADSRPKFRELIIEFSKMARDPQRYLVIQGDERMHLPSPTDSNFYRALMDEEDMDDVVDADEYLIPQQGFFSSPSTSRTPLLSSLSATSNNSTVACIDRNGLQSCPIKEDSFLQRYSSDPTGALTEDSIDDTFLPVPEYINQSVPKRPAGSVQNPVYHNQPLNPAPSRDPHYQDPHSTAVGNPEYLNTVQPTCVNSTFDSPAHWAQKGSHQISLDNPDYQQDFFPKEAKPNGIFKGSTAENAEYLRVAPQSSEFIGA

[8] = target: Follistatin-related protein 3 (Homo sapiens) (UniProt O95633); experiment: FSTL3 binders on small-molecule microarrays, primary screen, biochemical, small-molecule microarray, 635 nm fluorescence (AID 1105); conditions: FSTL3 binding, higher = more signal;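 also: score merges emission near 667 nm and signal to noise per printed spot across three slides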
Sequence of Follistatin-related protein 3 (Homo sapiens) (O95633 whole entry, looked up): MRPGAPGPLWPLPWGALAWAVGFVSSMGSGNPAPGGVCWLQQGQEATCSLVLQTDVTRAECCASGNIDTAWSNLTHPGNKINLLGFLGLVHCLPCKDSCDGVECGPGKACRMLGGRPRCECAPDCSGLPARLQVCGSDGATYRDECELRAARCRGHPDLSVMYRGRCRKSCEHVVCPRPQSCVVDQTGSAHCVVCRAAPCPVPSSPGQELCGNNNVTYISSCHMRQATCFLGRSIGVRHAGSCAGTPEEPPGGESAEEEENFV

[9] = target: Dickkopf-related protein 1 (Homo sapiens) (UniProt O94907); experiment: DKK1 binders on small-molecule microarrays, primary screen, biochemical, small-molecule microarray, 635 nm fluorescence scan (AID 1106); conditions: DKK1 binding, higher = more signal;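 also: score merges emission near 667 nm with signal to noise over three replicate slides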
Sequence of Dickkopf-related protein 1 (Homo sapiens) (O94907 whole entry, looked up): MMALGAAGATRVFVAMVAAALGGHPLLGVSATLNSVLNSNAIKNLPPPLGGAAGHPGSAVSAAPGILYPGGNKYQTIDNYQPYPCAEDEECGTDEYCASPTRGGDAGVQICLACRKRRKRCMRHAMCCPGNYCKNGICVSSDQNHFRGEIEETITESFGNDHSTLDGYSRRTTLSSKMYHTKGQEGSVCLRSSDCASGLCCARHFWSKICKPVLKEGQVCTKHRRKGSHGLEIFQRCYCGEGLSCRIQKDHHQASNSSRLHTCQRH

[10] = test system: Inhibin beta A chain (activin A); experiment: INHBA (activin A) binders on microarrays, primary screen, biochemical, small-molecule microarray, 635 nm fluorescence scan (AID 1107); conditions: small-molecule microarray binding, higher = more signal;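 also: mouse activin A protein probed at 4.33 µg/mL on printed slides; score merges bound-protein fluorescence near 667 nm with spot signal-to-noise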
[11] = test system: Human papillomavirus type 1a protein E7 (residues 44-93); experiment: HPV1a E7 fragment binders on microarrays, primary screen, biochemical, small-molecule microarray, residues 44-93, 635 nm fluorescence (AID 1108); conditions: small-molecule microarray binding, fluorescence 635 nm; higher = more signal;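 also: E7 fragment applied at 1 µg/mL in TBST for 1 h at 4 C; score combines spot fluorescence with its signal to noise ratio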
[12] = modulators of HCV replicon luciferase signal, primary screen, HCV replication inhibitor project, Huh7 cells, luciferase reporter (AID 1109); conditions: 48 h, higher = more signal;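 also: huh7 hepatoma cells harbouring a luciferase neomycin HCV replicon reporter; luciferase luminescence as measure of HCV replicon replication; test concentration not given here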
[13] = target: Left-right determination factor 2 (Homo sapiens) (UniProt O00292); experiment: LEFTY2 binders on small-molecule microarrays, primary screen, biochemical, small-molecule microarray, 635 nm fluorescence scan (AID 1110); conditions: LEFTY2 binding, higher = more signal
Sequence of Left-right determination factor 2 (Homo sapiens) (O00292 whole entry, looked up): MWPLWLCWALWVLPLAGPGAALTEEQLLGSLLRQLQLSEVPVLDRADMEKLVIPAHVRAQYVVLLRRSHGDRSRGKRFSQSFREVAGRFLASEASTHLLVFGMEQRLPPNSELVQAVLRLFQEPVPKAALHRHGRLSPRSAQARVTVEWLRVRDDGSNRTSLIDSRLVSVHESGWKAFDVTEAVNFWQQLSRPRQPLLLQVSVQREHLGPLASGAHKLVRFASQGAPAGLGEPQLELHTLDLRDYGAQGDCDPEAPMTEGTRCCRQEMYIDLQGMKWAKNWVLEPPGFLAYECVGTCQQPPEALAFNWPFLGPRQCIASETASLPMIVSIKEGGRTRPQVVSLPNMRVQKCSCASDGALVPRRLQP

[14] = target: Calmodulin-1 (Homo sapiens) (UniProt P0DP23); experiment: CALM1 binders on microarrays, EGTA buffer, profiling panel, biochemical, small-molecule microarray, Cy5-labelled CALM1 (AID 1111); conditions: Cy5-CALM1 binding fluorescence, higher = more signal;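 also: labelled calmodulin applied in Tris saline Tween buffer holding calcium plus EGTA and DTT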
[15] = target: Calmodulin-1 (Homo sapiens) (UniProt P0DP23); experiment: calcium-bound CALM1 binders on microarrays, profiling panel, artefact control for SMM control-protein annotation, biochemical, small-molecule microarray, Cy5-labelled CALM1, plus calcium (AID 1112); conditions: Cy5-CALM1 binding fluorescence, higher = more signal;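 also: score merges spot fluorescence with signal to noise from triplicate slides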
[16] = small-molecule microarray binders of probe aWnt5a, primary screen, biochemical, biotinylated probe, 635/667 nm fluorescence (AID 1113); conditions: higher = more signal;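 also: score merges 667 nm fluorescence intensity with signal-to-noise per printed feature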
[17] = small-molecule microarray binders of probe aShh, primary screen, biochemical, biotinylated probe, 635/667 nm fluorescence (AID 1114); conditions: higher = more signal;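 also: probe is biotin-labelled aShh protein from a stem cell growth factor screen; measures binding of labelled protein to compounds printed on the slide; score merges feature fluorescence at 667 nm with signal-to-noise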
[18] = small-molecule microarray binders of probe aNog, primary screen, biochemical, biotinylated probe, 635/667 nm fluorescence (AID 1115); conditions: higher = more signal;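 also: probe is biotinylated aNog protein used at 0.15 µg/mL for 1 h at 4 C; z-score combines 667 nm fluorescence of each spot with its signal to noise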
[19] = target: Torsin-1A-interacting protein 1 (Homo sapiens) (UniProt Q5JTV8); experiment: LAP1 binders from COS7 cell lysate, primary screen, small-molecule microarray, 635/667 nm fluorescence (AID 1116); conditions: COS7-hLAP1 lysate binding, 635 nm fluorescence, higher = more signal
Sequence of Torsin-1A-interacting protein 1 (Homo sapiens) (Q5JTV8 whole entry, looked up): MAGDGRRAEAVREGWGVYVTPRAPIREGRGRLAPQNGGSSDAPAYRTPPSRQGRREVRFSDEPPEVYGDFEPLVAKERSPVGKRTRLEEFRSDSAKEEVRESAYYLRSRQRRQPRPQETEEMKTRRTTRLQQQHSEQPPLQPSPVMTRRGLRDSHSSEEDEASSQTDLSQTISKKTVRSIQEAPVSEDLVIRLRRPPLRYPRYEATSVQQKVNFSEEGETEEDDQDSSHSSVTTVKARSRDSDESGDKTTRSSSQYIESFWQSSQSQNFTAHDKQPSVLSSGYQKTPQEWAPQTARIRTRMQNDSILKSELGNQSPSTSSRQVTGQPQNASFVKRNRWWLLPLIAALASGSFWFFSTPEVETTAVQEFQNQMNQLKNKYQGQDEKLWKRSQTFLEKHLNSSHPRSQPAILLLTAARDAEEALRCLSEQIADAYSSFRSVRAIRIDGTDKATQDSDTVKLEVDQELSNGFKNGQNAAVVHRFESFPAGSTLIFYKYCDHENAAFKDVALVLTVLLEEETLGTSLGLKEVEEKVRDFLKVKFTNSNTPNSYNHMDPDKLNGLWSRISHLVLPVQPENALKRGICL

[20] = target: Alpha-bungarotoxin (Bungarus multicinctus) (UniProt P60615); experiment: alpha-bungarotoxin binders on microarray, profiling panel, artefact control for SMM control protein annotation, biochemical, small-molecule microarray, Alexa647 label, 635/667 nm fluorescence (AID 1117); conditions: alpha-BTX-A647 binding fluorescence, higher = more signal
Sequence of Alpha-bungarotoxin (Bungarus multicinctus) (P60615 whole entry, looked up): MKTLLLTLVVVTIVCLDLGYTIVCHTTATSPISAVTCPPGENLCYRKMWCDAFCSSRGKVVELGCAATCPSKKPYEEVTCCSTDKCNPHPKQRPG

Row | SMILES | composite z-score [1] | composite z-score [2] | composite z-score [3] | z-score [4] | composite z-score [5] | composite z-score [6] | composite z-score [7] | composite z-score [8] | composite z-score [9] | composite z-score [10] | composite z-score [11] | z-score [12] | composite z-score [13] | composite z-score [14] | composite z-score [15] | composite z-score [16] | composite z-score [17] | composite z-score [18] | composite z-score [19] | composite z-score [20]
1 | O=C(NCc1ccccc1)[C@@H]1c2ccccc2C(=O)N(Cc2ccccc2Cl)[C@H]1c1ccc(CO)cc1 | 0.447 | 1 | 1.01 | -1.05 (inactive) | 0.814 | 1.32 | 0.183 | 1.42 | 0.909 | 0.791 | 1.05 | -0.267 | 0.671 | -0.23 | 0.0368 | 0.0297 | 0.123 | 0.522 | 1.21 | 1.67
2 | O=c1n(-c2ccccc2)c(=O)n2n1CC(COc1ccccc1)=C1[C@@H](CCc3ccccc3)OB(O)C[C@@H]12 | 0.812 | -0.178 | -0.482 | -1.14 (inactive) | 1.02 | 0.59 | 0.235 | 0.728 | 0.488 | 0.0187 | 0.398 | -1.91 | 0.41 | 0.0534 | 0.205 | 0.0181 | 0.277 | -0.118 | 0.684 | 1.17
3 | CC(C)(C)OC(=O)CC[C@@]1(C(=O)N2CCOCC2)N=C(c2ccc(OCCCO)cc2)O[C@@H]1c1ccccc1 | 1.12 | 1.33 | 1.36 | -1.17 (inactive) | 0.728 | 0.943 | -0.384 | -0.462 | -0.607 | 0.743 | 0.358 | -0.0126 | -0.26 | 2.08 | 1.31 | -0.0403 | 0.798 | 1.4 | 3.32 | 2.06
4 | CC(C)C(=C=CC[C@H](O)c1ccc(OCCO)cc1)C[C@H](O)COCc1ccccc1 | 1.12 | -0.0067 | -0.226 | -0.642 (inactive) | 0.498 | 0.653 | -0.445 | 0.421 | 0.141 | 1.42 | 0.162 | -1.87 | -0.022 | 0.59 | -0.627 | -0.0403 | 0.0469 | 0.217 | 0.833 | 1.07
5 | CC(C)[Si](C#C[Si](C(C)C)(C(C)C)C(C)C)(O[C@H](C)c1cn([C@H](C)c2ccccc2)nn1)C(C)C | 0.366 | 0.106 | 0.351 | -1.8 (inactive) | 0.597 | 0.339 | 0.292 | 0.806 | 0.538 | -0.269 | 0.946 | 0.0537 | 0.188 | 0.242 | -0.479 | -0.131 | -0.138 | 0.444 | 0.245 | 0.833
6 | C=CCNC(=O)[C@@H]1[C@H]2C(=O)O[C@H](c3ccccc3)[C@H](c3ccccc3)N2[C@H](c2ccc(O)cc2)[C@@]12C(=O)Nc1ccccc12 | 0.442 | -0.0741 | 0.363 | 0.633 (inactive) | 0.237 | -0.608 | -1.14 | 0.133 | 0.131 | -0.287 | 0.197 | -0.603 | -1.01 | 0.439 | 0.259 | -0.0758 | 0.0756 | 0.955 | -0.0205 | 1.33
7 | [N-]=[N+]=NCc1ccccc1C[C@@]1(C(=O)NCc2ccccc2)N=C(c2ccc(OCCCO)cc2)O[C@@H]1c1ccccc1 | 0.92 | 0.928 | 1.12 | -1.4 (inactive) | 0.185 | 0.6 | -0.471 | -0.159 | -0.373 | 0.661 | 0.212 | -3.05 | -0.592 | 1.43 | 1.21 | 0.0761 | 0.0644 | 0.868 | 0.595 | 0.732
8 | COc1ccc(/C=C/C(=O)c2cccc(OCC(=O)OC(C)(C)C)c2)cc1 | 0.726 | 0.145 | 0.436 | -0.611 (inactive) | -0.189 | 0.483 | -0.693 | -0.525 | -0.442 | 0.379 | 0.268 | 1.33 | -0.606 | -0.0784 | -0.159 | -0.173 | -0.2 | -0.5 | 0.154 | 0.45
9 | C=C(C(=O)CC[C@H](OC(C)=O)c1ccc(CO)o1)C(C)C | 1.73 | -0.272 | -0.476 | -1.4 (inactive) | 0.0843 | 0.626 | -0.986 | -0.144 | 0.24 | 0.0011 | -0.559 | -1.52 | -0.586 | -0.579 | -0.758 | -0.096 | 0.0048 | -0.309 | 1.15 | -0.292
10 | CC(C)C(CO)N1C(=O)[C@@H]2[C@H]3C(=O)OCC=C[C@H]3OC23C=CCN(Cc2ccccc2)C(=O)[C@@H]13 (stereo not given in full) | -0.734 | -0.26 | 0.0297 | -0.346 (inactive) | -0.367 | -0.882 | -1.12 | -0.718 | -0.149 | 0.859 | -1.25 | -0.498 | -0.275 | -0.886 | -0.783 | -0.256 | 0.0141 | 0.0342 | -0.207 | -1.44
11 | COCCOC(=O)N1C(=O)[C@@]2(c3cc(C#CCNC(N)=O)ccc31)[C@H](C(=O)NC[C@H](O)c1ccccc1)[C@H]1C(=O)O[C@H](c3ccccc3)[C@H](c3ccccc3)N1[C@@H]2c1ccc(O)cc1 | 1.54 | 0.347 | 0.925 | 0.012 (inactive) | 0.477 | 0.0604 | -0.0057 | 0.683 | -0.347 | 0.7 | 0.515 | -0.249 | 0.0741 | 1.01 | 0.571 | -0.0203 | -0.152 | -0.122 | 0.138 | 1.04
